Measurements from PubChem BioAssay AID1159580 (chemical genetic matrix, 2015).
Values joined by “and” are separate entries in the source; they are usually repeats but may differ in a detail not shown here. Equal values may be shown once. The campaign covered roughly 5,500 compounds. About 2,000 (36%) were called active. Roughly 18% stayed inconclusive and do not appear here. Some of the results follow. Values without a mark were called inactive. Cut-off read from the data, not from the text of the source: active = normalized growth mostly below about 0.91 (no sharp cut-off); inconclusive = no clear call, values can overlap the other calls; inactive = mostly above about 0.92.

Assay: chemical genetic growth profiling, strain panel (AID 1159580);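 note: tested at 20 µM; growth read once vehicle control cultures reached saturation at 30 °C; 1 = growth at the plate median or of vehicle wells; lower values mean less growth of the strain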
Conditions: growth OD

Q: What does the source list for COc1ccc(-c2coc3cc(O)cc(O)c3c2=O)cc1?
A: normalized growth (S. cerevisiae deletion strains, locus YAL013W, strain DEP1, active compounds read low): 0.497 (active); normalized growth (S. cerevisiae deletion strains, locus YBR021W, strain FUR4, active compounds read low): 0.988; normalized growth (S. cerevisiae deletion strains, locus YBR229C, strain ROT2, active compounds read low): 0.77 (active); normalized growth (S. cerevisiae deletion strains, locus YCL029C, strain bik1, active compounds read low): 0.496 (active); normalized growth (S. cerevisiae deletion strains, locus YDL035C, strain GPR1, active compounds read low): 0.241 (active); normalized growth (S. cerevisiae deletion strains, locus YDL074C, strain BRE1, active compounds read low): 0.261 (active); normalized growth (S. cerevisiae deletion strains, locus YDL101C, strain DUN1, active compounds read low): 0.358 (active); normalized growth (S. cerevisiae deletion strains, locus YDL134C, strain PPH21, active compounds read low): 0.295 (active); normalized growth (S. cerevisiae deletion strains, locus YDL185W, strain tfp1, active compounds read low): 0.899 (active); normalized growth (S. cerevisiae deletion strains, locus YDL192W, strain arf1, active compounds read low): 0.28 (active); normalized growth (S. cerevisiae deletion strains, locus YDR101C, strain arx1, active compounds read low): 0.504 (active); normalized growth (S. cerevisiae deletion strains, locus YDR150W, strain NUM1, active compounds read low): 0.323 (active); normalized growth (S. cerevisiae deletion strains, locus YDR162C, strain NBP2, active compounds read low): 0.12 (active); normalized growth (S. cerevisiae deletion strains, locus YDR318W, strain mcm21, active compounds read low): 0.265 (active); normalized growth (S. cerevisiae deletion strains, locus YDR388W, active compounds read low): 0.286 (active); normalized growth (S. cerevisiae deletion strains, locus YDR502C, strain sam2, active compounds read low): 0.287 (active); normalized growth (S. cerevisiae deletion strains, locus YEL061C, strain CIN8, active compounds read low): 0.206 (active); normalized growth (S. cerevisiae deletion strains, locus YER110C, active compounds read low): 0.539 (active); normalized growth (S. cerevisiae deletion strains, locus YER155C, strain BEM2, active compounds read low): 0.199 (active); normalized growth (S. cerevisiae deletion strains, locus YER167W, strain BCK2, active compounds read low): 0.178 (active); normalized growth (S. cerevisiae deletion strains, locus YGL078C, strain dbp3, active compounds read low): 0.649 (active); normalized growth (S. cerevisiae deletion strains, locus YGL086W, strain mad1, active compounds read low): 0.258 (active); normalized growth (S. cerevisiae deletion strains, locus YGL248W, strain PDE1, active compounds read low): 0.286 (active); normalized growth (S. cerevisiae deletion strains, locus YGR078C, strain PAC10, active compounds read low): 0.227 (active); normalized growth (S. cerevisiae deletion strains, locus YGR135W, strain pre9, active compounds read low): 0.314 (active); normalized growth (S. cerevisiae deletion strains, locus YGR229C, strain SMI1, active compounds read low): 0.196 (active); normalized growth (S. cerevisiae deletion strains, locus YGR252W, strain gcn5, active compounds read low): 0.507 (active); normalized growth (S. cerevisiae deletion strains, locus YHR030C, strain SLT2, active compounds read low): 0.248 (active) and 0.299 (active); normalized growth (S. cerevisiae deletion strains, locus YHR079C, strain IRE1 (second series), active compounds read low): 0.526 (active); normalized growth (S. cerevisiae deletion strains, locus YHR079C, strain IRE1, active compounds read low): 0.293 (active); normalized growth (S. cerevisiae deletion strains, locus YHR094C, strain hxt1, active compounds read low): 0.627 (active); normalized growth (S. cerevisiae deletion strains, locus YHR129C, strain ARP1, active compounds read low): 0.363 (active); normalized growth (S. cerevisiae deletion strains, locus YHR200W, strain rpn10, active compounds read low): 0.513 (active); normalized growth (S. cerevisiae deletion strains, locus YIL066C, strain RNR3, active compounds read low): 0.361 (active); normalized growth (S. cerevisiae deletion strains, locus YIL073C, strain SPO22, active compounds read low): 0.532 (active); normalized growth (S. cerevisiae deletion strains, locus YIL125W, strain kgd1, active compounds read low): 0.697 (active); normalized growth (S. cerevisiae deletion strains, locus YIR030C, strain dcg1, active compounds read low): 0.465 (active); normalized growth (S. cerevisiae deletion strains, locus YJL095W, strain BCK1, active compounds read low): 0.172 (active) and 0.287 (active); normalized growth (S. cerevisiae deletion strains, locus YJL134W, strain LCB3, active compounds read low): 0.7 (active); normalized growth (S. cerevisiae deletion strains, locus YJL168C, strain set2, active compounds read low): 0.888 (active); normalized growth (S. cerevisiae deletion strains, locus YJL187C, strain SWE1 (second series), active compounds read low): 0.353 (active); normalized growth (S. cerevisiae deletion strains, locus YJR043C, strain POL32, active compounds read low): 0.374 (active); normalized growth (S. cerevisiae deletion strains, locus YJR066W, strain TOR1, active compounds read low): 0.16 (active); normalized growth (S. cerevisiae deletion strains, locus YJR075W, strain HOC1, active compounds read low): 0.179 (active); normalized growth (S. cerevisiae deletion strains, locus YKL009W, strain mrt4, active compounds read low): 0.484 (active); normalized growth (S. cerevisiae deletion strains, locus YKL068W, active compounds read low): 0.964; normalized growth (S. cerevisiae deletion strains, locus YKL085W, strain MDH1 (second series), active compounds read low): 0.604 (active); normalized growth (S. cerevisiae deletion strains, locus YKL085W, strain MDH1, active compounds read low): 0.604 (active); normalized growth (S. cerevisiae deletion strains, locus YKL190W, strain CNB1, active compounds read low): 0.223 (active); normalized growth (S. cerevisiae deletion strains, locus YKR001C, strain vps1, active compounds read low): 0.189 (active); normalized growth (S. cerevisiae deletion strains, locus YLR039C, strain RIC1, active compounds read low): 0.241 (active); normalized growth (S. cerevisiae deletion strains, locus YLR058C, strain SHM2, active compounds read low): 0.365 (active); normalized growth (S. cerevisiae deletion strains, locus YLR102C, strain apc9, active compounds read low): 0.625 (active); normalized growth (S. cerevisiae deletion strains, locus YLR113W, strain HOG1, active compounds read low): 0.332 (active); normalized growth (S. cerevisiae deletion strains, locus YLR262C, strain YPT6, active compounds read low): 0.181 (active); normalized growth (S. cerevisiae deletion strains, locus YLR268W, strain sec22, active compounds read low): 0.211 (active); normalized growth (S. cerevisiae deletion strains, locus YLR330W, strain CHS5, active compounds read low): 0.356 (active); normalized growth (S. cerevisiae deletion strains, locus YLR342W, strain FKS1 (second series), active compounds read low): 0.289 (active); normalized growth (S. cerevisiae deletion strains, locus YLR371W, strain rom2, active compounds read low): 0.493 (active); normalized growth (S. cerevisiae deletion strains, locus YLR418C, strain cdc73, active compounds read low): 0.192 (active); normalized growth (S. cerevisiae deletion strains, locus YML016C, strain PPZ1, active compounds read low): 0.444 (active); normalized growth (S. cerevisiae deletion strains, locus YML032C, strain rad52, active compounds read low): 0.449 (active); normalized growth (S. cerevisiae deletion strains, locus YML124C, strain tub3, active compounds read low): 0.449 (active); normalized growth (S. cerevisiae deletion strains, locus YMR078C, strain ctf18, active compounds read low): 0.407 (active); normalized growth (S. cerevisiae deletion strains, locus YMR223W, strain ubp8, active compounds read low): 0.297 (active); normalized growth (S. cerevisiae deletion strains, locus YMR263W, strain SAP30, active compounds read low): 0.424 (active); normalized growth (S. cerevisiae deletion strains, locus YMR307W, strain GAS1, active compounds read low): 0.148 (active); normalized growth (S. cerevisiae deletion strains, locus YNL067W, strain RPL9B, active compounds read low): 0.234 (active); normalized growth (S. cerevisiae deletion strains, locus YNL128W, strain TEP1, active compounds read low): 0.272 (active); normalized growth (S. cerevisiae deletion strains, locus YNL153C, strain GIM3, active compounds read low): 0.439 (active); normalized growth (S. cerevisiae deletion strains, locus YNL183C, strain NPR1, active compounds read low): 0.228 (active); normalized growth (S. cerevisiae deletion strains, locus YNL233W, strain BNI4, active compounds read low): 0.242 (active); normalized growth (S. cerevisiae deletion strains, locus YNL250W, strain rad50, active compounds read low): 0.789 (active); normalized growth (S. cerevisiae deletion strains, locus YNL271C, strain bni1, active compounds read low): 0.623 (active); normalized growth (S. cerevisiae deletion strains, locus YNL298W, strain CLA4, active compounds read low): 0.459 (active); normalized growth (S. cerevisiae deletion strains, locus YNL307C, strain MCK1, active compounds read low): 0.114 (active); normalized growth (S. cerevisiae deletion strains, locus YNL322C, strain KRE1, active compounds read low): 0.337 (active); normalized growth (S. cerevisiae deletion strains, locus YNR052C, strain pop2, active compounds read low): 0.656 (active); normalized growth (S. cerevisiae deletion strains, locus YOL006C, strain TOP1, active compounds read low): 0.29 (active); normalized growth (S. cerevisiae deletion strains, locus YOL012C, strain htz1): 0.231; normalized growth (S. cerevisiae deletion strains, locus YOL147C, strain pex11, active compounds read low): 0.362 (active); normalized growth (S. cerevisiae deletion strains, locus YOR061W, strain CKA2, active compounds read low): 0.432 (active); normalized growth (S. cerevisiae deletion strains, locus YOR069W, strain VPS5, active compounds read low): 0.501 (active); normalized growth (S. cerevisiae deletion strains, locus YOR136W, strain idh2, active compounds read low): 0.304 (active); normalized growth (S. cerevisiae deletion strains, locus YOR144C, strain elg1, active compounds read low): 0.652 (active); normalized growth (S. cerevisiae deletion strains, locus YOR184W, strain ser1, active compounds read low): 0.111 (active); normalized growth (S. cerevisiae deletion strains, locus YOR231W, strain MKK1, active compounds read low): 0.288 (active); normalized growth (S. cerevisiae deletion strains, locus YOR316C, strain cot1, active compounds read low): 0.636 (active); normalized growth (S. cerevisiae deletion strains, locus YPL055C, strain LGE1, active compounds read low): 0.176 (active); normalized growth (S. cerevisiae deletion strains, locus YPL241C, strain CIN2, active compounds read low): 0.289 (active); normalized growth (S. cerevisiae deletion strains, locus YPL256C, strain CLN2, active compounds read low): 0.345 (active); normalized growth (S. cerevisiae deletion strains, locus YPR119W, strain clb2, active compounds read low): 0.308 (active); normalized growth (S. cerevisiae deletion strains, locus YPR141C, strain kar3, active compounds read low): 0.935; normalized growth (S. cerevisiae deletion strains, locus YPR163C, strain tif3, active compounds read low): 0.207 (active); normalized growth (S. cerevisiae deletion strains, locus YPR167C, strain met16, active compounds read low): 0.44 (active); normalized growth (S. cerevisiae deletion strains, strain wtn01, active compounds read low): 0.226 (active); normalized growth (S. cerevisiae strains, strain wild type, active compounds read low): 0.244 (active)
